High-throughput results as filed in PubChem.
Compounds with a hit are over-represented: about 3.6% of the library has one in this group of screens.
MITF act: MITF TRPM1 promoter activation in melanoma cells; SK-MEL-5 TRPM1-promoter luciferase, 24 h; % of positive control, neutral wells = 0; activation, % at 12.5 µM; 0.75% of 300,000 active; AID 588334;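 active means mean activation of at least 80% with every replicate also reaching 80%; inconclusive means mean reaches 80% but some replicate falls short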;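 further: 0% = neutral control wells and 100% = parthenolide positive control wells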
Wnt act: activates Wnt/beta-catenin signaling in a reporter cell assay. activation, % at 9.35 µM. AID 743398. activator, plate reader. 1.2% of 300,000 active; in the data active means activation above about 30%, passing the limit was not always enough; inconclusive means no clear call, values can overlap the other calls;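 further: 0% = neutral control wells and 100% = positive control wells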
A3G deaminase: inhibitors of human APOBEC3G DNA deaminase. 0.28% of 330,000 active. AID 493012. inhibition, % at 20 µM. recombinant A3G, ssDNA deamination FAM/TAMRA fluorescence. Q9HC16;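 active means inhibition of at least 40% at 20 µM, with no more than 30% in the related APOBEC3A deaminase screen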;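 further: plate controls were DMSO wells with A3G for no effect and wells lacking A3G enzyme for full effect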
esBAF inh: SWI/SNF esBAF complex inhibition. mouse ES cells, Bmi1-luciferase knock-in reporter, 24 h; 100% = twice the neutral-well signal. 2% of 350,000 active. AID 602393. reporter increase, % at 12.5 µM; in the data active means activation above about 40%; inconclusive means no clear call, values can overlap the other calls;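 further: 0% = median of the plate's neutral control wells and 100% = double that signal; a rise in the Bmi1 reporter signal indicates esBAF inhibition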
PHOSPHO1 block: inhibitors of human PHOSPHO1 phosphatase. Q8TCT1. recombinant PHOSPHO1, absorbance phosphatase assay. inhibition, % at 13.3 µM. 1.1% of 290,000 active. AID 1565; in the data active means inhibition above about 60%
Target sequence (Q8TCT1 whole entry, looked up): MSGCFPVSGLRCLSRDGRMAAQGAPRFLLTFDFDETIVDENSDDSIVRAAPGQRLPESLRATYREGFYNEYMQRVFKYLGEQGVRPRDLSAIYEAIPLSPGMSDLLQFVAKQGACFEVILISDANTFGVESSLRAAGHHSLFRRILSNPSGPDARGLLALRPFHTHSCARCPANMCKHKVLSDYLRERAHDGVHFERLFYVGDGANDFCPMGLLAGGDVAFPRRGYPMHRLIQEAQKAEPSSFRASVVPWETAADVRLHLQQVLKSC
A3A deaminase: inhibitors of human APOBEC3A DNA deaminase. inhibition, % at 20 µM. 0.41% of 330,000 active. recombinant A3A, FAM/TAMRA ssDNA deamination fluorescence. AID 493011. P31941;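 active means at least 40% inhibition at 20 µM here, with at most 30% in a related deaminase screen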;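 further: plate controls were A3A with DMSO for no effect and wells lacking A3A enzyme for full effect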
Target sequence (P31941 whole entry, looked up): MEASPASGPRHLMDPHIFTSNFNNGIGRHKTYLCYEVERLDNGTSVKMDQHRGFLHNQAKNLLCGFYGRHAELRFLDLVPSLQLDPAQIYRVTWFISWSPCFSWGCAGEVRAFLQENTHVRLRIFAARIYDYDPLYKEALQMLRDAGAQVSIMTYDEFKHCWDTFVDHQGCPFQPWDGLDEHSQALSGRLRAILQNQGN
Starred values were filed as active, the others as inactive; ? = inconclusive; . = not tested or not shown.

SMILES	MITF act	Wnt act	A3G deaminase	esBAF inh	PHOSPHO1 block	A3A deaminase
COc1cccc(NC(=O)c2nnn(CCc3ccccc3)c2N)c1	41	18	-7	78*	-11	0
COC(=O)c1[nH]c2cc(C)ccc2c1NC(=O)CN1CCc2cc(OC)c(OC)cc2C1	-4	.	-8	16	7	-1
COc1ccccc1CNC(=O)Cn1cccc1C(=O)c1ccccc1C	26	5	0	43*	75*	0
Cc1ccc(NC(=O)CSc2nccn2Cc2ccco2)c(C)c1	20	37*	-2	-41	14	3
Fc1ccc(OCc2nc3ccccc3s2)cc1	27	59*	-2	.	25	2
CC(C)(C)C(=O)[C@H]1[C@H](c2ccccc2)[C@@]2(N=C(c3ccccc3)OC2=O)C2c3ccccc3C=NN21 (stereo partly specified)	.	12	-4	47*	34	0
C[C@H]1CN([C@@H](C)CO)C(=O)Cc2cc(NC(=O)Nc3ccc(F)cc3)ccc2O[C@@H]1CN(C)Cc1ccc(C(F)(F)F)cc1	.	.	.	2	.	.
COc1ccccc1/C=C/C(=O)Nc1cccc(C(C)=O)c1	31	8	-8	.	69*	-1
CN1/C(=C\C=C2/C(=O)Oc3ccccc3C2=O)C(C)(C)c2ccccc21	.	52*	.	.	-4	.
Cc1occc1C(=O)Nc1ccc2c(c1)OCO2	79	.	1	.	-17	3
Cc1ccc(NC(=O)c2ccc(Nc3ccccc3F)nc2)cc1	41	38*	-3	.	-30	2
O=[N+]([O-])c1ccc(NN=C(c2ccccc2)c2ccccc2)nc1	1	-1	.	-6	.	.
Cc1noc(C)c1NC(=O)N(C)C[C@H]1Oc2ccc(NS(=O)(=O)c3cn(C)cn3)cc2CC(=O)N([C@H](C)CO)C[C@H]1C	.	.	.	3	.	.
COc1cc(NC(=O)c2cccnc2)c(Cl)cc1NC(=O)c1ccc(Cl)cc1	-13	3	2	-8	28	2
CCOC(=O)Nc1nc(C)c(C(=O)c2ccc(Cl)cc2)s1	-6	1	1	-3	-38	11
CN(C)c1ccc(/C=C/c2cc[n+]([O-])cc2)cc1	.	.	-17	.	16	-12
CNC(=O)C[C@H]1CC[C@H]2[C@@H](COc3ccc(NC(=O)Nc4cccc(C#N)c4)cc3C(=O)N2C)O1	.	.	.	5	.	.
C/C(=N\Nc1ccc(C(=O)O)cc1)c1ccc2c(c1)Nc1ccccc1S2	124*	20	-3	52*	4	10
Fc1cccc2sc(Nc3nnc(-c4ccco4)o3)nc12	30	38*	-1	14	-31	2
CC1CCCCC1NC(=O)COc1ccccc1C#N (stereo unspecified)	6	8	-9	53*	.	-3
Cn1c(CNc2ccc(F)cc2)nc2ccccc21	.	6	-8	69*	24	0
COc1cccc(-c2ncc3ccccc3c2COC(=O)N2CCOCC2)c1	41	3	-9	53*	.	-5
Cc1ccc2[nH]c(=O)c(-c3nc4cc(C)ccn4c3NCc3ccco3)cc2c1	2	.	-5	69*	-8	0
CO[C@@H]1CN(C)C(=O)c2cc(NC(=O)Nc3c(C)noc3C)ccc2OC[C@@H](C)N(CCC(F)(F)F)C[C@@H]1C	.	.	.	-18	.	.
COC(=O)c1ccc(/C=N/Nc2nc(C)c(C)s2)cc1	.	34*	-7	.	36	-5
SMILES	MITF act	Wnt act	A3G deaminase	esBAF inh	PHOSPHO1 block	A3A deaminase
CCC(=O)N1[C@H](CNC(=O)CN(C)C)[C@H](c2ccc(C3=CCCC3)cc2)[C@@H]1CO	.	.	.	-7	.	.
Cc1cccc(C)c1NC(=S)NC(=O)c1ccc(Br)o1	-12	-4	-4	1	34	0
Cc1ccc(Cn2cc(-c3ccccc3)nn2)cc1	52	20	-8	57*	-7	1
C/C=C/c1cnc2c(c1)C(=O)N([C@H](C)CO)C[C@@H](C)[C@H](CN(C)C(=O)CN1CCOCC1)O2	.	.	.	-1	.	.
C[C@H]1CCCCO[C@H](CN(C)S(=O)(=O)c2ccc(F)cc2)[C@@H](C)CN([C@@H](C)CO)C(=O)c2cc(NS(=O)(=O)c3ccccc3)ccc2O1	.	.	.	-3	.	.
CC(C)(C)c1ccc(OCc2ccc(C(=O)Nc3cccnc3)o2)cc1	5	?	-9	63*	28	-1
COc1cccc(NC(=O)CN(C)C(=O)c2ccc3c(c2)CC(c2ccccc2)OC3=O)c1 (stereo unspecified)	-8	48*	-9	13	.	-6
C(=C\c1nc(-c2ccccc2)no1)/c1ccccc1	42	24	-3	8	-9	4
CNC(=O)C[C@H]1CC[C@@H]2[C@H](COc3ccc(NC(=O)Nc4ccc(F)cc4)cc3C(=O)N2C)O1	.	.	.	2	.	.
Cc1nnc(NC(=O)CCSc2ccc(Cl)cc2)s1	64	-2	-5	2	60*	-1
COc1cc(/C=C(\C#N)C(=O)Nc2cccc(C(=O)O)c2)ccc1OCc1ccc(Cl)cc1	33	34*	-5	7	23	1
COC(=O)c1ccc(-c2noc(CN(C)CC3CCCCO3)n2)cc1 (stereo unspecified)	17	3	-6	42	10	-5
Cc1ccc(-c2ccc3c(c2)O[C@@H](CN(C)Cc2ccc(C(=O)O)cc2)[C@H](C)CN([C@@H](C)CO)S3(=O)=O)cc1	.	.	.	1	.	.
N#CCC(=O)N/N=C/c1cccc(Oc2ccccc2)c1	2	-3	-10	.	38	-4
Cc1nc(C)c(-c2csc(Nc3ccc(Cl)cn3)n2)s1	.	0	.	60*	.	.
COC(=O)C1C(=O)c2c([nH]c(C(=O)OC3CCCCC3)c2C)CC1C (stereo unspecified)	94*	?	0	63*	-3	2
COc1cccc(Nc2nc(-c3sc(N)nc3C)cs2)c1	31	3	5	.	66*	4
NC(=O)c1ccc(NC(=O)CSc2nnc(-c3ccc4c(c3)OCO4)o2)cc1	17	-1	-7	-2	.	3
Cc1cccc(NC(=O)Nc2ccc(F)cc2)n1	45	12	-7	?	20	-2
Cc1ccc2c(Cl)c(C(=O)Nc3ccc4c(c3)OCO4)sc2c1	99*	.	-5	.	16	3
COc1ccc(CN(C)C[C@H]2Oc3ccc(NC(=O)CCC(F)(F)F)cc3C(=O)N([C@@H](C)CO)C[C@@H]2C)cc1	.	.	.	-3	.	.
N#Cc1c(N)sc(=S)c2c1CCN(Cc1ccccc1)C2	.	.	53*	.	47	-2
CCC(=O)NC(c1ccccc1)c1nc2ccccc2[nH]1 (stereo unspecified)	44	.	-2	49*	23	0
O=C(NC(=S)Nc1ccc2c(c1)OCCO2)c1ccccc1F	85*	18	-8	54*	47	2
CC(=O)c1ccc(NC(=O)c2sc3nc(C)c(C)c(C)c3c2N)cc1	55	22	-5	?	4	-7
O=C(CCN1C(=O)S/C(=C\C=C\c2ccccc2)C1=O)Nc1ccc(O)cc1	35	21	-1	93*	22	-2
C=CCN(CC=C)CCOc1cc(C)ccc1[N+](=O)[O-]	1	0	3	.	23	2
C[C@@H]1CN([C@H](C)CO)C(=O)c2cccc(NC(=O)C3CCCCC3)c2O[C@H]1CN(C)S(C)(=O)=O	.	.	.	4	.	.
